Measured values: the supplement of paper PMC8726507

Tested on: Plasmodium falciparum NF54-HGL (transmission to Anopheles stephensi)
Assay: percentage of barcode signal found in uninfected mosquitoes (transmission-blocking activity); higher = stronger blocking of transmission to mosquito, active = 80 or more
Conditions: 10 µM; gametocyte preincubation time 24 h; readout time post-feed 8 days
Experimental: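 The mixture was fed to Anopheles stephensi in 96-well plates as blood meals tagged with DNA-barcoded Asaia bacteria. Eight days later, mosquitoes were classed infected or uninfected by luminescence (mean + 5 SD of unfed controls). Barcodes were quantified by Luminex MagPlex-TAG in the pooled uninfected and infected Asaia cultures, background-corrected, and the score is % of barcode signal in uninfected mosquitoes = 100*Iu/(Iu+Ii).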

| Compound | percentage of barcode signal found in uninfected mosquitoes |
| --- | --- |
| O=C(NCc1ccco1)N1CCN(Cc2ccc(Cl)s2)CC1 | 0.794% (inactive) |
| CC[C@@H]([C@H](C)O)n1ncn(-c2ccc(N3CCN(c4ccc(OC[C@@H]5CO[C@@](Cn6cncn6)(c6ccc(F)cc6F)C5)cc4)CC3)cc2)c1=O | 42.4% (inactive) |
| CNC1C(OC2C(OC3C(O)C(O)C(NC(=N)N)C(O)C3NC(=N)N)OC(C)C2(O)C=O)OC(CO)C(O)C1O (stereo not drawn) | 47% (inactive) |
| O=C(NC1CC1)c1ccc(CSCc2ccccc2Cl)o1 | 36.9% (inactive) |
| Cc1ccc2oc(-c3cc(NC(=O)Cc4ccccc4)ccc3Cl)nc2c1 | 24% (inactive) |
| CC(C)(C)n1nc(-c2ccccc2)c2c(N)ncnc21 | -3.29% (inactive) |
| c1coc(CNc2nc(N3CCCCC3)nc3ccccc23)c1 | 38.7% (inactive) |
| CN1CCN(CCCOc2ncc(Nc3ncc(-c4ccc(C(F)(F)F)c(F)c4)nc3C(N)=O)cn2)CC1 | 75.6% (inactive) |
| Cc1nnc(NCc2cccc(Cl)c2)c2ccccc12 | 34.2% (inactive) |
| Cc1cnc(CCNC(=O)c2cc(-c3ccc(Cl)cc3)cs2)[nH]1 | 7.14% (inactive) |
| Cc1nnc(NC(=O)c2cn(-c3ccccc3)nc2-c2ccccc2C)o1 | 81% (active) |
| COc1ccc(-c2cc(NC(=O)c3ccc(F)cc3Cl)ccc2OC)cc1 | -1.77% (inactive) |
| Nc1ncnc2c1c(Cc1cccc3ccccc13)nn2CC1CCNCC1 | 74.2% (inactive) |
| O=C(Cn1ccnc1[N+](=O)[O-])NCc1ccccc1 | 70% (inactive) |
| COc1ccccc1C(C)NCC(=O)Nc1cc(C(F)(F)F)ccc1Cl (stereo not drawn) | 11.8% (inactive) |
| Cc1ccc2nc(Cl)c(CNCc3cccs3)cc2c1 | 7.16% (inactive) |
| Cc1ccc(C(=O)Nc2ccc(S(=O)(=O)O)c3cc(S(=O)(=O)O)cc(S(=O)(=O)O)c23)cc1NC(=O)c1cccc(NC(=O)Nc2cccc(C(=O)Nc3cc(C(=O)Nc4ccc(S(=O)(=O)O)c5cc(S(=O)(=O)O)cc(S(=O)(=O)O)c45)ccc3C)c2)c1 | 32.8% (inactive) |

Same assay, conditions: 20 µM; gametocyte preincubation time 24 h; readout time post-feed 8 days

| Compound | percentage of barcode signal found in uninfected mosquitoes |
| --- | --- |
| CCOC(=O)c1c(NC(=O)c2c(F)c(F)c(F)c(F)c2F)sc(C(N)=O)c1C | 60.8% (inactive) |
| CC1=Nc2ccc(Cl)cc2C(c2ccccc2)N1CCNC(=O)CN(C)C (stereo not drawn) | 71.2% (inactive) |
| Cc1ccc(-c2nc(CN(Cc3ccccn3)C(C)C)cs2)o1 | 81.4% (active) |
| COc1cc(-c2cc(-c3ccc(S(C)(=O)=O)cc3)cnc2N)ccc1O | 48.6% (inactive) |
| CCN(CC)C(=O)N1CCN(C)CC1 | 4.35% (inactive) |
| O=C(OCc1ccccc1)N1CCC(c2cc(-c3ccncc3)c(-c3ccc(F)cc3)[nH]2)CC1 | 16.8% (inactive) |
| CC(=O)NCC1CN(c2ccc(-c3ccc(CO)cc3)c(F)c2)C(=O)O1 (stereo not drawn) | 30.3% (inactive) |
| CCn1ncc2c(NC3CCOCC3)c(CNC(=O)c3ccnn3C)c(C)nc21 | 91.2% (active) |
| Nc1nc2ccc(-c3cncc(Oc4ccc(F)cc4)c3)cc2[nH]1 | 99.4% (active) |
| Cc1ccccc1C(=O)N1N=C(Nc2ccccc2)SC1(C)C | -0.332% (inactive) |
| Cc1cc(C)n(-c2ccc(NC(=O)C3CCN(Cc4cnc(C)s4)CC3)cc2)n1 | 1.19% (inactive) |
| COc1ccc(Cn2cnc3c(-c4ccco4)nc(Cl)nc32)cc1 | 21.6% (inactive) |
| c1cncc(NCc2ccc(-c3cc4ccncc4cc3OC3CCNCC3)s2)c1 | 99.4% (active) |
| Cc1cc(OCC(=O)NCc2ccccc2)c2cc(Br)ccc2n1 | 0.13% (inactive) |
| Cc1cc(NC(=O)c2ccc(Oc3ccc(Cl)cc3O)o2)no1 | 33% (inactive) |
| COc1cccc(-n2nnnc2S(C)(=O)=O)c1 | 70.1% (inactive) |
| CCOC(=O)c1noc(N)c1-c1ccccc1 | 25.4% (inactive) |
| O=C(Nc1cccc(-c2ccc(NCCCN3CCCC3)nc2)c1)c1ccccc1 | 29.8% (inactive) |
| COc1cc(CN2CCC3(C=Cc4ccccc43)CC2)cc2c1OCO2 | 0.609% (inactive) |
| CCC(Sc1nc2ccccc2o1)C(=O)Nc1nnc(C)s1 (stereo not drawn) | -0.757% (inactive) |
| CC(=O)Nc1ccc(-c2noc(CC3CCCN(Cc4cccc(F)c4C)C3)n2)cc1 (stereo not drawn) | 0.0253% (inactive) |
